Over roughly 16,000 sequences, “rpm ratio (pull-down/input)” has its median near 0.5; the highest 2% begin near 5.5. The list comes from a sample in which the highest values are over-represented; it also holds similar and randomly drawn sequences.
Molecular target: T1, MBP-FoxP3dN (Mus musculus, UniProt Q99JB6 188-423)
T1 sequence: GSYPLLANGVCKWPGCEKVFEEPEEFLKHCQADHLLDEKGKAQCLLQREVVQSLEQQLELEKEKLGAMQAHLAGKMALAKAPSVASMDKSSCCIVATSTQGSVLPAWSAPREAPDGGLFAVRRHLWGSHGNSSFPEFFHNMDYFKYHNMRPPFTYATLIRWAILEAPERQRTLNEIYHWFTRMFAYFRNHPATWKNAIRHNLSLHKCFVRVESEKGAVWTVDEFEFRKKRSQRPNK
Assay: PD-seq (MBP pull-down with sequencing); 20 mM Tris-HCl pH 7.5, 100 mM NaCl, 1.5 mM MgCl2, 0.4 uM protein, 0.1 uM dsDNA library, 30 min, room temperature, amylose pull-down; high values mean tight binding
Details: protein: recombinant; tags: His6-MBP; chain copies: 2; dsDNA, one strand shown
In short: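 Binding is the reads-per-million enrichment of pull-down relative to input, pooled across replicates. For this, 0.4 µM His6-MBP-tagged mouse FoxP3 or FoxP1 fragment lacking the N-terminus, made in E. coli, was incubated with 0.1 µM Klenow-filled double-stranded degenerate DNA library for 30 min at room temperature in Tris pH 7.5 buffer with NaCl and MgCl2. Complexes bound to amylose resin were washed three times before proteinase K released the DNA for PCR barcoding and Illumina sequencing.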

**Q.** How did the binding signal turn out when “GATGATTGTTCTCCCAGCTGATGAATTGTAATGCTCGAGTAAACAAATTTTCCTAATCTTTCTGTTCAAGCGCCATCTAC” was run?
**A.** 1.07 RPM ratio (pull-down/input)

**Q.** For “GATGATTGTTCTCCCAGCTGATGAATTGTTTGGGTCGAGTAAACAAATTTTCCTAATCTTTCTGTTCAAGCGCCATCTAC”, which binding signal is on record?
**A.** 4.43 RPM ratio (pull-down/input)

**Q.** How did the binding signal turn out when “GATGATTGTTCTCCCAGCTGATGAATTGAGCATCTCGAGTAAACAAATTTTCCTAATCTTTCTGTTCAAGCGCCATCTAC” was run?
**A.** 6.26 RPM ratio (pull-down/input)

**Q.** “GATGATTGTTCTCCCAGCTGATGAATTCGTTTGTTCGAGTAAACAAATTTTCCTAATCTTTCTGTTCAAGCGCCATCTAC” was tested. Which binding signal did it give?
**A.** 5.83 RPM ratio (pull-down/input)

**Q.** For “GATGATTGTTCTCCCAGCTGATGAATTGTGACAGTCGAGTAAACAAATTTTCCTAATCTTTCTGTTCAAGCGCCATCTAC”, which binding signal is on record?
**A.** 0.817 RPM ratio (pull-down/input)

**Q.** “GATGATTGTTCTCCCAGCTGATGAATTTGTGTACTCGAGTAAACAAATTTTCCTAATCTTTCTGTTCAAGCGCCATCTAC” was tested. Which binding signal did it give?
**A.** 6.72 RPM ratio (pull-down/input)

**Q.** Which binding signal does the source give for “GATGATTGTTCTCCCAGCTGATGAATTTTTGGGGTCGAGTAAACAAATTTTCCTAATCTTTCTGTTCAAGCGCCATCTAC” here?
**A.** 0.233 RPM ratio (pull-down/input)

**Q.** How did the binding signal turn out when “GATGATTGTTCTCCCAGCTGATGAATTCTGTAGGTCGAGTAAACAAATTTTCCTAATCTTTCTGTTCAAGCGCCATCTAC” was run?
**A.** 0.948 RPM ratio (pull-down/input)

**Q.** Which binding signal does the source give for “GATGATTGTTCTCCCAGCTGATGAATTCCCTGCATCGAGTAAACAAATTTTCCTAATCTTTCTGTTCAAGCGCCATCTAC” here?
**A.** 0.746 RPM ratio (pull-down/input)

**Q.** With “GATGATTGTTCTCCCAGCTGATGAATTATTATGTTCGAGTAAACAAATTTTCCTAATCTTTCTGTTCAAGCGCCATCTAC” as the sequence, how does the binding signal read?
**A.** 1.3 RPM ratio (pull-down/input)

**Q.** Which binding signal does the source give for “GATGATTGTTCTCCCAGCTGATGAATTTTTTGATTCGAGTAAACAAATTTTCCTAATCTTTCTGTTCAAGCGCCATCTAC” here?
**A.** 0.323 RPM ratio (pull-down/input)

**Q.** Which binding signal does the source give for “GATGATTGTTCTCCCAGCTGATGAATTTTTCGCATCGAGTAAACAAATTTTCCTAATCTTTCTGTTCAAGCGCCATCTAC” here?
**A.** 0.898 RPM ratio (pull-down/input)

**Q.** How did the binding signal turn out when “GATGATTGTTCTCCCAGCTGATGAATTAAGCCTCTCGAGTAAACAAATTTTCCTAATCTTTCTGTTCAAGCGCCATCTAC” was run?
**A.** 5.69 RPM ratio (pull-down/input)

**Q.** For “GATGATTGTTCTCCCAGCTGATGAATTGTATTTCTCGAGTAAACAAATTTTCCTAATCTTTCTGTTCAAGCGCCATCTAC”, which binding signal is on record?
**A.** 2.06 RPM ratio (pull-down/input)

**Q.** “GATGATTGTTCTCCCAGCTGATGAATTCGTCGGGTCGAGTAAACAAATTTTCCTAATCTTTCTGTTCAAGCGCCATCTAC” was tested. Which binding signal did it give?
**A.** 0.574 RPM ratio (pull-down/input)

**Q.** “GATGATTGTTCTCCCAGCTGATGAATTCACTTGTTCGAGTAAACAAATTTTCCTAATCTTTCTGTTCAAGCGCCATCTAC” was tested. Which binding signal did it give?
**A.** 1.02 RPM ratio (pull-down/input)

**Q.** Which binding signal does the source give for “GATGATTGTTCTCCCAGCTGATGAATTCTTCGACTCGAGTAAACAAATTTTCCTAATCTTTCTGTTCAAGCGCCATCTAC” here?
**A.** 0.239 RPM ratio (pull-down/input)

**Q.** With “GATGATTGTTCTCCCAGCTGATGAATTTTCCCACTCGAGTAAACAAATTTTCCTAATCTTTCTGTTCAAGCGCCATCTAC” as the sequence, how does the binding signal read?
**A.** 0.213 RPM ratio (pull-down/input)

**Q.** How did the binding signal turn out when “GATGATTGTTCTCCCAGCTGATGAATTGGATCGTTCGAGTAAACAAATTTTCCTAATCTTTCTGTTCAAGCGCCATCTAC” was run?
**A.** 0.402 RPM ratio (pull-down/input)

**Q.** How did the binding signal turn out when “GATGATTGTTCTCCCAGCTGATGAATTGATTGTGTCGAGTAAACAAATTTTCCTAATCTTTCTGTTCAAGCGCCATCTAC” was run?
**A.** 3.72 RPM ratio (pull-down/input)

**Q.** How did the binding signal turn out when “GATGATTGTTCTCCCAGCTGATGAATTGTGGCGTTCGAGTAAACAAATTTTCCTAATCTTTCTGTTCAAGCGCCATCTAC” was run?
**A.** 2.54 RPM ratio (pull-down/input)

**Q.** “GATGATTGTTCTCCCAGCTGATGAATTCCCATTTTCGAGTAAACAAATTTTCCTAATCTTTCTGTTCAAGCGCCATCTAC” was tested. Which binding signal did it give?
**A.** 0.336 RPM ratio (pull-down/input)

**Q.** For “GATGATTGTTCTCCCAGCTGATGAATTGTGGTACTCGAGTAAACAAATTTTCCTAATCTTTCTGTTCAAGCGCCATCTAC”, which binding signal is on record?
**A.** 1.06 RPM ratio (pull-down/input)

**Q.** For “GATGATTGTTCTCCCAGCTGATGAATTTATTGACTCGAGTAAACAAATTTTCCTAATCTTTCTGTTCAAGCGCCATCTAC”, which binding signal is on record?
**A.** 5.75 RPM ratio (pull-down/input)

**Q.** How did the binding signal turn out when “GATGATTGTTCTCCCAGCTGATGAATTGGCCCTCTCGAGTAAACAAATTTTCCTAATCTTTCTGTTCAAGCGCCATCTAC” was run?
**A.** 0.358 RPM ratio (pull-down/input)

**Q.** “GATGATTGTTCTCCCAGCTGATGAATTCTAAAGCTCGAGTAAACAAATTTTCCTAATCTTTCTGTTCAAGCGCCATCTAC” was tested. Which binding signal did it give?
**A.** 0.248 RPM ratio (pull-down/input)

**Q.** “GATGATTGTTCTCCCAGCTGATGAATTGCCTTTGTCGAGTAAACAAATTTTCCTAATCTTTCTGTTCAAGCGCCATCTAC” was tested. Which binding signal did it give?
**A.** 0.946 RPM ratio (pull-down/input)

**Q.** For “GATGATTGTTCTCCCAGCTGATGAATTGAACGGGTCGAGTAAACAAATTTTCCTAATCTTTCTGTTCAAGCGCCATCTAC”, which binding signal is on record?
**A.** 0.23 RPM ratio (pull-down/input)

**Q.** For “GATGATTGTTCTCCCAGCTGATGAATTACCACTGTCGAGTAAACAAATTTTCCTAATCTTTCTGTTCAAGCGCCATCTAC”, which binding signal is on record?
**A.** 0.41 RPM ratio (pull-down/input)

**Q.** How did the binding signal turn out when “GATGATTGTTCTCCCAGCTGATGAATTAGGCACGTCGAGTAAACAAATTTTCCTAATCTTTCTGTTCAAGCGCCATCTAC” was run?
**A.** 1.03 RPM ratio (pull-down/input)

**Q.** How did the binding signal turn out when “GATGATTGTTCTCCCAGCTGATGAATTGCCTCTCTCGAGTAAACAAATTTTCCTAATCTTTCTGTTCAAGCGCCATCTAC” was run?
**A.** 1.04 RPM ratio (pull-down/input)

**Q.** How did the binding signal turn out when “GATGATTGTTCTCCCAGCTGATGAATTCCTTAGCTCGAGTAAACAAATTTTCCTAATCTTTCTGTTCAAGCGCCATCTAC” was run?
**A.** 0.222 RPM ratio (pull-down/input)

**Q.** “GATGATTGTTCTCCCAGCTGATGAATTGTGCCTCTCGAGTAAACAAATTTTCCTAATCTTTCTGTTCAAGCGCCATCTAC” was tested. Which binding signal did it give?
**A.** 6.79 RPM ratio (pull-down/input)

Reference: PMC12820563, “FoxP3 forms a head-to-head dimer in vivo and stabilizes its multimerization on adjacent microsatellites”
